Values without a mark were called inactive. The source made the active and inactive calls. Calls come from the whole dose curve; as a rule, active = well fitted activation curve with a large enough effect in the repeat runs; inconclusive = weak or mixed curves; inactive = flat fitted curve, though single readings scatter.
Assay: Caspase-3/7 induction in CHO-K1 cells by small molecules, qHTS assay (AID 1346980); note: nearly all actives have a fitted effect of over 15% in size
Settings: CHO-K1 caspase-3/7 induction, Caspase-Glo luminescence, 17 h; series mostly up to 92.4 µM
Source text: National Center for Advancing Translational Sciences [NCATS]
NIH Chemical Genomics Center [NCGC]
U.S. Environmental Protection Agency [EPA]
National Institutes of Environmental Health Sciences [NIEHS]
National Toxicology Program [NTP]
Apoptosis is a process of programmed cell death and plays a central role in the development of multicellular organisms. It is a highly regulated process and induces cell death by activating caspases, which are the members of cysteine aspartic acid-specific protease (caspase) family. Caspases involved in apoptosis are classified by their mechanism of action as initiator caspases (caspase-2, -8, -9 and -10) and executioner caspases (caspase-3, -6, and -7). Inhibition of apoptosis results in number of cancers, autoimmune diseases, inflammatory diseases and viral infection. To identify small molecule compounds that induce apoptosis, a homogeneous, luminescent Caspase-Glo 3/7 assay was used. Wild type CHO-K1 cells were used to screen Tox21 libraries for identifying caspase-3/7 activity inducers.
CHO-K1 cells were dispensed at 1,500 per well in 5uL of culture medium into white solid bottom 1536-well plates (Corning Life Sciences, Corning, NY) using a Multidrop Combi (Thermo Scientific, Waltham, MA) dispenser. The assay plates were incubated at 37 C and 5% CO2 for 5hr, and then 23nL of compounds dissolved in DMSO and positive control were transferred using a Pintool station (Wako, San Diego, CA). The assay plates were incubated at 37C and 5% CO2 for 17hr. For caspase-3/7 activity read, 4uL of Caspase-Glo 3/7 reagent (Promega Corporation, Madison, WI) was added to each well of the assay plates using Flying Reagent Dispenser (FRD, Aurora Discovery, San Diego, CA) and incubated the assay plates at room temperature for 30min. The luminescence signal was quantified using a ViewLux plate reader (Perkin Elmer, Shelton, CT).
% is set by controls: 0 for no effect and ±100 for the full control effect.

Compound	outcome	caspase-3/7 activation
NO	inactive	
CCN(C=O)CC	inactive	
CC(C)(N)C#N	inactive	
O=C(O)CNC(=O)c1ccccc1	inactive	
C[N+]1(C)[C@@H]2CC(OC(=O)[C@H](CO)c3ccccc3)C[C@H]1[C@@H]1O[C@@H]12 (stereo not given in full)	inactive	
CCC(C)(CCCC(C)C)OC(C)=O (stereo not given)	inactive	
O=C(O)CCCC[P+](c1ccccc1)(c1ccccc1)c1ccccc1	inactive	
C=C[Si](OC(C)=O)(OC(C)=O)OC(C)=O	inactive	
CC(C)NNC(=O)c1ccncc1	inactive	
CCOC(=O)COc1cc(-n2ncc(C(F)(F)F)c(C)c2=O)c(F)cc1Cl	inactive	
CCCCCCC1CCC(=O)O1 (stereo not given)	inactive	
CO/N=C(\C(=O)N[C@@H]1C(=O)N2C(C(=O)O)=C(CSc3nc(=O)c(O)nn3C)CS[C@H]12)c1csc(N)n1	inactive	
CC(=O)c1ccc2ccccc2c1	inactive	
CCCCS(=O)(=O)N[C@@H](Cc1ccc(OCCCCC2CCNCC2)cc1)C(=O)O	inactive	
C=CN1CCCCCC1=O	inactive	
CC[N+](CC)(CC(=O)Nc1c(C)cccc1C)Cc1ccccc1 (tested in a mixture with another compound)	inactive	
c1coc(CNc2ncnc3nc[nH]c23)c1	inactive	
CC(COc1ccccc1)NN (stereo not given)	inactive	
[K+]	inactive	
C[C@H]1[C@H](NC(=O)/C(=N/OC(C)(C)C(=O)O)c2csc(N)n2)C(=O)N1S(=O)(=O)O (stereo in doubt)	inactive	

Compound	outcome	caspase-3/7 activation
C=C(C)C(=O)OCC(O)CO (stereo not given)	inactive	
CC/C=C\CCOC(C)OCC (stereo not given)	inactive	
O=C(CO)[C@@H](O)[C@H](O)[C@H](O)CO	inactive	
Cc1cccc(C)c1NC(=O)CC12CCCN1CCC2	inactive	
CCCc1nn(C)c2c(=O)[nH]c(-c3cc(S(=O)(=O)N4CCN(C)CC4)ccc3OCC)nc12	inactive	
CCNS(=O)(=O)c1ccc(C)cc1	inactive	
CC(=O)c1cnccn1	inactive	
O=C1CCCCCCCCCCCCCCO1	inactive	
O=C(c1ccccc1)C1(O)CCCCC1	inactive	
Nc1ccccn1	inactive	
Cc1ncc([C@@H](CCCCCCc2ccc3c(n2)NCCC3)CC(=O)O)cn1	inactive	
CC1=NN(c2cccc(S(=O)(=O)O)c2)C(=O)C1	inactive	
CCOC(=O)c1cnc2c(cnn2CC)c1NN=C(C)C	inactive	
COc1cccc(OC)c1C(=O)N[C@@H]1C(=O)N2[C@@H]1SC(C)(C)[C@@H]2C(=O)O	inactive	
CC(C)(C)C(=O)c1ccccc1	inactive	
CNC(=O)Nc1ccc(Cl)c(Cl)c1	inactive	
Cc1ccc(C(=O)Nc2ccc(S(=O)(=O)O)c3cc(S(=O)(=O)O)cc(S(=O)(=O)O)c23)cc1NC(=O)c1cccc(NC(=O)Nc2cccc(C(=O)Nc3cc(C(=O)Nc4ccc(S(=O)(=O)O)c5cc(S(=O)(=O)O)cc(S(=O)(=O)O)c45)ccc3C)c2)c1	inactive	
c1ccc(Cc2ccccc2)cc1	inactive	
CCN[C@@H]1C[C@H](N)[C@@H](OC2OC(CN)=CCC2N)[C@H](O)[C@H]1O[C@H]1OC[C@](C)(O)[C@H](NC)[C@H]1O (stereo not given in full)		-0.394% [at 0.349 µM]
COC(=O)Nc1ccc(Cl)c(Cl)c1	inactive	

Reference: PubChem BioAssay (Tox21)
